FBW7 activator = human FBW7 E3 ligase activation, primary screen. Q969H0. AlphaScreen FBW7–phospho-cyclin E peptide binding, activator screen. normalized activity (activation), % at 26.1 µM. 650,000 compounds, 0.13% hits. AID 1259310; in the data active = normalized activity above about 1.9%;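 note: purified mutant Fbw7 with reduced substrate affinity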
Target sequence (Q969H0 whole entry, looked up): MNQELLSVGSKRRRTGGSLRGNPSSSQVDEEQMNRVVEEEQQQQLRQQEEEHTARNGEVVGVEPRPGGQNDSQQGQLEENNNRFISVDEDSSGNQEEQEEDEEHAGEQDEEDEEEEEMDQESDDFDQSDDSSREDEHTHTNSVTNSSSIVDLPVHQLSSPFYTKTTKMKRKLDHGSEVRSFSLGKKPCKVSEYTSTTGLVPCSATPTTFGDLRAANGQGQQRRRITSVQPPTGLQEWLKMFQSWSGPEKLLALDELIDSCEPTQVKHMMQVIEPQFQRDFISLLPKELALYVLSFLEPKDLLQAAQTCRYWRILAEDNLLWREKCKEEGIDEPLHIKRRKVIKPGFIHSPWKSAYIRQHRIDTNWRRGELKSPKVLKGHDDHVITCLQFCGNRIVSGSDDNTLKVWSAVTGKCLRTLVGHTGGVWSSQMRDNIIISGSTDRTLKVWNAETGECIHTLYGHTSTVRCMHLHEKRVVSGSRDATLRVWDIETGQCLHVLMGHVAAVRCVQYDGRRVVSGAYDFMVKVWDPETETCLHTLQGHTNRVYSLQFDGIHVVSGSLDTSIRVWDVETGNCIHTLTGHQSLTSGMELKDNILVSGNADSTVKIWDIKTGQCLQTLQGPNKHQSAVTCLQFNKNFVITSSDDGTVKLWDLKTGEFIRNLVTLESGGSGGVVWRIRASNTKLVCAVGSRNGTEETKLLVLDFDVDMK
TEAD-YAP block = TEAD-YAP interaction inhibition | HEK-TIYL cells, TEAD-Gal4/YAP UAS-luciferase luminescence | inhibition, % at 9.12 µM | 640,000 compounds, 1.4% hits; in the data active = inhibition above about 32%;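 note: 0% = median of test compound wells and 100% = reference inhibitor wells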
GPR151 ag = activates the human receptor GPR151. Q8TDV0. PathHunter beta-arrestin GPR151 cells, luminescence. activation, % at 11.2 µM. 650,000 compounds, 1% hits; in the data active = activation above about 4.9%;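 note: 0% = median of compound wells and 100% = cells with positive control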
MITF inh = inhibitors of human MITF. O75030. AlphaScreen MITF homodimerization, bead proximity signal. inhibition, % at 2.6 µM. 650,000 compounds, 0.91% hits. AID 1259374; in the data active = inhibition above about 50%;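 note: 0% = vehicle wells with protein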
MITF inh conf = confirmation of human MITF inhibitors; shares compounds with MITF inh; AlphaScreen MITF homodimerization, biotin/His-MITF beads; inhibition, % at 2.6 µM; 4,700 compounds, 16% hits;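 active = inhibition above a cutoff derived from the DMSO control wells, cut at about 28% in these data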;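 note: 0% = MITF dimer wells with DMSO only; inhibitors lower the bead chemiluminescence by keeping MITF from dimerizing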
AS interf DR = optically interferes with AlphaScreen signal in dose response | AlphaScreen optical interference counterscreen, cell-free | IC50, µM | 480 compounds, 6% hits | shares compounds with MITF inh; call rule not given here
AlphaScreen intf2 = counter-screen: compounds optically interfering with AlphaScreen | shares compounds with MITF inh | LysRS AlphaScreen counterscreen, signal interference, triplicate | inhibition, % at 2.6 µM | 4,700 compounds, 7.6% hits | AID 1259376;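 active = inhibition above a cutoff derived from the DMSO control wells, cut at about 30% in these data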
* hit, by the source's call; i = inactive; nt = not tested or not shown. The list is not random: actives were taken first. Their share in the collection is about 3.5%.

SMILES	FBW7 activator	TEAD-YAP block	GPR151 ag	MITF inh	MITF inh conf	AlphaScreen intf2	others
O=C(O)CC1S/C(=N/N=C2\CSC(=O)N2)NC1=O (stereo not drawn)	0	9	0	92*	84*	100*
Cc1ccc(-c2cnc3c(Nc4ccc(O)cc4)nccn23)cc1	0	9	0	14	nt	nt
COc1cccc(C2(CC(=O)N3CCN(c4ccccc4)CC3)CC(=O)N(C)C2=O)c1 (stereo not drawn)	0	1	1	9	nt	nt
CCOC(=O)c1c(N)n(C(C)CO)c2nc3ccccc3nc12 (stereo not drawn)	0	14	0	53*	14	15
O=C(Cn1nnnc1CN1CCCCCC1)N1CCC[C@H]1CO	0	-1	0	-13	nt	nt
COc1ccc(-c2cc3ccc(O)cc3oc2=O)cc1OC	1	-7	-13	9	nt	nt
COc1ccc(-c2cc(C(=O)NCc3cccnc3)ccn2)cn1	0	5	-1	14	nt	nt
COc1ccc(CCn2c(SCC(=O)Nc3ccc(C)c(Cl)c3)nc3ccccc3c2=O)cc1OC	1	11	-1	3	nt	nt
C1=CC2CC1CC2CN1CCN(Cc2ccccn2)CC1 (stereo not drawn)	0	-4	-1	74*	13	23
CC1(C)CC(=O)C=C(NCC2NCCc3ccccc32)C1 (stereo not drawn)	0	-4	4	-6	nt	nt
COC(=O)c1ccc(CN(c2ccccc2)S(=O)(=O)c2ccccc2)cc1	0	-1	0	2	nt	nt
CCOC(=O)c1ccc(N2NC(=O)/C(=C/c3ccc(C)o3)C2=O)cc1	0	7	1	5	nt	nt
COc1ccc(CCNC(N)=S)cc1OC	0	-6	0	63*	6	-1
COc1cccc(CN2CCN(C(=O)c3ccco3)CC2)c1OC	0	-5	0	57*	8	18
OCCN1CCN(c2cc(-c3ccccc3)c3ccccc3n2)CC1	0	2	-1	76*	6	11
O=C(CN(c1ccccc1)S(=O)(=O)c1ccccc1[N+](=O)[O-])N1CCCCCC1	0	12	-1	-19	nt	nt
NS(=O)(=O)c1ccc(CCNC(=O)c2ccccc2Cl)cc1	0	2	1	-6	nt	nt
COC(=O)c1cc(CNCC(c2ccco2)N2CCCCC2)oc1C (stereo not drawn)	0	-4	0	76*	11	16
O=C(O)c1ccc(N2C(=O)c3cccnc3C2=O)cc1	-1	8	0	40	nt	nt
CC(NC(=O)CN(C)CC(=O)Nc1ccccc1Br)c1ccccc1 (stereo not drawn)	0	-1	0	66*	-25	1
Cc1cc2nc(-c3ccc(NC(=O)c4ccccc4C)cc3)oc2cc1C	0	-2	0	8	nt	nt
O=C(/C=C\Nc1cccc(F)c1)c1cccs1	0	-4	-2	8	nt	nt
Cc1cc(C(C)(C)C)ccc1OCCCN1CCN(C)CC1	0	-4	1	63*	16	3
COc1ccc(C2Nc3ccccc3NC3=C2C(=O)CC(c2ccccc2)C3)cc1OC (stereo not drawn)	0	3	1	57*	13	14
O=C(CCC1(Cc2ccco2)CCC(=O)N1)NCCc1c[nH]c2ccccc12 (stereo not drawn)	1	17	0	15	nt	nt
SMILES	FBW7 activator	TEAD-YAP block	GPR151 ag	MITF inh	MITF inh conf	AlphaScreen intf2	others
O=C(CN(C1CCCCC1)S(=O)(=O)c1ccc(F)cc1)Nc1ccccc1F	0	-3	3	8	nt	nt
CC(C)C(NS(C)(=O)=O)c1nnc2n1CCN(Cc1cc3ccccc3o1)CC2 (stereo not drawn)	0	4	3	-1	nt	nt
C=CCNCCCCOc1ccc(C)cc1[N+](=O)[O-]	0	-2	1	75*	-4	0
C/C=C/c1ccc(OCCCNC(C)CC)c(OC)c1 (stereo not drawn)	0	-4	0	83*	-1	-4
O=C1NC(=S)S/C1=C/c1cc([N+](=O)[O-])ccc1O	0	1	0	16	nt	nt
COc1ccc(CCNc2ccc(Cl)cn2)cc1OC	0	-10	-1	97*	-12	-6
COc1cccc(CN2CCN(Cc3ccc(F)cc3)CC2)c1OC	0	-10	-1	80*	11	9
COc1ccc(CN2CCCC(C(=O)N3CCCCCC3)C2)cc1 (stereo not drawn)	0	7	0	73*	-7	-7
O=[N+]([O-])c1cc(CN2CCc3ccccc3C2)c(O)c2ncccc12	-1	9	0	21	nt	nt
CC(=O)NC1=NC(=O)/C(=C\c2ccc(Br)o2)S1	0	-8	0	77*	67*	12	AS interf DR=>6.5
CCOc1ccc(/C=N/NC(=O)c2cccs2)cc1	0	-40	-5	3	nt	nt
O=S(=O)(c1ccc(F)cc1)N1CCN(Cc2cccc3ccccc23)CC1	1	-16	0	82*	10	9
COc1ccc(Cl)cc1NC(=O)CSc1ccc(-c2ccco2)nn1	0	1	0	-11	nt	nt
CCC(C)c1ccc(OCCNCCO)cc1 (stereo not drawn)	0	-1	1	56*	-17	-8
COc1cccc(CN2CCN(Cc3ccc(OC)c(OC)c3OC)CC2)c1OC	0	-2	0	77*	11	14
COc1oc(-c2ccc(F)cc2)nc1C(F)(F)F	0	-1	-2	54*	9	14
N#C/C(=C(/O)Cc1ccccc1)c1nc2ccccc2[nH]1	0	-1	1	-6	nt	nt
CCc1ccccc1Nc1nc(-c2cccc(NC(C)=O)c2)cs1	0	-2	5	53*	7	14
CC(=O)Nc1ccc(OCC(=O)NC2(C#N)CCCCC2)cc1	0	1	1	0	nt	nt
O=C(O)c1ccc(CN2CCN(c3ccc([N+](=O)[O-])cc3)CC2)cc1	0	14	0	-7	nt	nt
O=C(CCCCC1SCC2NC(=O)NC21)NC1(c2ccc3c(c2)OCO3)CCCC1 (stereo not drawn)	-1	-7	1	113*	102*	18	AS interf DR=i
O=C(c1ccc2nc(-c3ccco3)c(-c3ccco3)nc2c1)N1CCSCC1	0	15	-1	87*	72*	7	AS interf DR=>6.5
CCOC(=O)c1c(CNC)n(C)c2cc(Br)c(O)cc12	0	-13	-1	-21	nt	nt
CN(C)/C=C/C=C/C=C/C(=O)c1ccc(C(=O)/C=C/C=C/C=C/N(C)C)cc1	0	4	-1	84*	68*	10
FC(F)(F)c1ccccc1CN1CCN(Cc2ccccc2C(F)(F)F)CC1	0	-6	1	70*	4	8
O=C1c2cccnc2C(=O)N1c1ccc(N2C(=O)c3cccnc3C2=O)c(Cl)c1	-1	-2	-1	70*	19	31*
COc1ccc(CCNC(=O)CCn2c(SCc3cccnc3)nc3ccccc3c2=O)cc1OC	0	-1	1	2	nt	nt
CC1=C(C(=O)Nc2ccccc2F)C(c2ccccn2)C2=C(CC(C)(C)CC2=O)N1 (stereo not drawn)	0	4	0	11	nt	nt
O=C(c1ccc2ccccc2c1)N1CCN(c2ccccn2)CC1	0	-1	2	-1	nt	nt

Screening results deposited in PubChem by The Scripps Research Institute Molecular Screening Center.
